The list is not random: actives were taken first. Their share in the collection is about 3.4%.
PKM2 act: qHTS Assay for Activators of Human Muscle isoform 2 Pyruvate Kinase; Pyruvate kinase PKM (Homo sapiens), P14618; purified PKM2, Kinase-Glo ATP luminescence, activation; response scale: 0% is enzyme alone, no compound; Potency, µM (highest dose often 57.5 µM), for inactives: at the highest dose activation, usual class: activators; 260,000 tested, 0.34% active; also: % is scaled to controls: 0 for no effect and ±100 for the full control effect; nearly all actives have a fitted effect of over 55% in size
Target sequence (P14618 whole entry, looked up, canonical isoform): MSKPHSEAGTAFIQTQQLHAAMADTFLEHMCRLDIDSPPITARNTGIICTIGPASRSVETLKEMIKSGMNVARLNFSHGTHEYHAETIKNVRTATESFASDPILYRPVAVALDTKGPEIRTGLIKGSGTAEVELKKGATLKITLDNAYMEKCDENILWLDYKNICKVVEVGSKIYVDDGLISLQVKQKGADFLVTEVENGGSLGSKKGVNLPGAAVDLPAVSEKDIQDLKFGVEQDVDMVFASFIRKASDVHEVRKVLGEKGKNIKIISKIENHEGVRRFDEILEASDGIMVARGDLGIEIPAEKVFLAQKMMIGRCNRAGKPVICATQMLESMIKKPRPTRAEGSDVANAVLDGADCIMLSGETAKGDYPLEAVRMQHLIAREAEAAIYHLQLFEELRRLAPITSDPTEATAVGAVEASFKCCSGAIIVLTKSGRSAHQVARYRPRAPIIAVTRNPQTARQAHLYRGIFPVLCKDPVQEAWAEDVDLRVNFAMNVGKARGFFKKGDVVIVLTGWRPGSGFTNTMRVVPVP
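Kinase-Glo luminescence reports ATP generated from ADP (0.1 mM) and PEP (0.5 mM) by purified hPK-M2 after 1 h at room temperature, pH 7.2 imidazole buffer; intermediate enzyme activity allows detecting inhibitors and activators.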
PLK1 PBD block: qHTS for Inhibitors of PLK1-PDB (polo-like kinase 1 - polo-box domain): Primary Screen. Serine/threonine-protein kinase PLK1 (Homo sapiens), P53350. Plk1 PBD binding of FITC phosphopeptide, fluorescence polarization. Potency, µM, without a hit: max response, negative = inhibition, actives largely listed as inhibitors. 360,000 tested, 2.8% active. AID 720504, 2013; also: series mostly up to about 57 µM; % is scaled to controls: 0 for no effect and ±100 for the full control effect; nearly all actives have a fitted effect of over 65% in size
GLS inh: qHTS for Inhibitors of Glutaminase (GLS). GLS enzymatic activity, qHTS titration. 410,000 tested, 0.21% active. AID 624170, 2012. Potency, µM (series often up to 45.5 µM), for inactives: top-dose activity change, negative = inhibition, hits mostly inhibitors. Glutaminase kidney isoform, mitochondrial (Homo sapiens), O94925; also: % is scaled to controls: 0 for no effect and ±100 for the full control effect
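Assay buffer: 45 mM KH2PO4 pH 8.2, 0.02% Tween-20. hKGA acts on L-glutamine (1 mM solution added); product glutamate is reported by an oxidase/peroxidase Amplex Red coupling, with fluorescence taken at baseline and 30 min.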
Mito fusion act: qHTS Assay for Small Molecule Inhibitors of Mitochondrial Division or Activators of Mitochondrial Fusion | S. cerevisiae fusion-defective mutant growth rescue, CellTiterGlo 48 h | Potency, µM (series often up to 46.1 µM), without a hit: at the highest dose growth rescue (activation), usual class: activators | 320,000 tested, 0.23% active | AID 485298, 2010; also: % of control where 0% means no effect; nearly all actives have a fitted effect of over 45% in size
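Growth-rescue viability read-out: after 48 h at the non-permissive 37C in glycerol/ethanol YPEG, yeast mitochondrial fusion mutants are measured by CellTiterGlo luminescence; compounds (23 nl pinned per well) restoring growth score as division inhibitors or fusion activators.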
KAT2A inh: qHTS Assay for Inhibitors of GCN5L2 | Histone acetyltransferase KAT2A (Homo sapiens), Q92830 | GCN5L2 HAT assay, ThioGlo1 CoA-SH fluorescence | Potency, µM (series often up to 58.9 µM), for the others: at the top dose activity change, negative = inhibition, hits mostly inhibitors | 390,000 tested, 0.21% active | AID 504327, 2011; also: % is scaled to controls: 0 for no effect and ±100 for the full control effect
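Compounds, pin-transferred from DMSO stocks, meet 20nM GCN5L2 for 15 min before the reaction begins with H3(1-25) peptide (75uM) and acetyl-CoA (70uM). Thiol-reactive ThioGlo1 reports CoA release over 20 min at room temperature.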
VDR inh: Inhibitors of the vitamin D receptor (VDR): qHTS. VDR-SRC2-3 peptide fluorescence polarization, 2 h. AID 504847, 2011. Potency, µM, for inactives: max response, negative = inhibition, usual class: inhibitors. Vitamin D3 receptor (Homo sapiens), P11473. 400,000 tested, 0.93% active; also: % is scaled to controls: 0 for no effect and ±100 for the full control effect
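Fluorescence polarization assay measuring small-molecule disruption of VDR binding to the coregulator peptide SRC2-3. Compounds were pin-transferred (23 nl) into the reagent mix and incubated 2 h at room temperature before reading.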
VDR inh confirm: qHTS for Inhibitors of the vitamin D receptor (VDR): Hit Validation in Primary Screen. shares compounds with VDR inh. VDR-coactivator inhibition assay, qHTS confirmation. Potency, µM, most hits filed as inhibitors. 840 tested, 89% active. AID 602199, 2012
VDR FP: qHTS for Inhibitors of the vitamin D receptor (VDR): Hit Validation using a Fluorescein Assay; shares compounds with VDR inh; VDR-coactivator binding, fluorescein fluorescence polarization; Potency, µM (highest dose often 57.1 µM), for the others: at the highest dose activity change, negative = inhibition, actives largely listed as inhibitors; AID 602200, 2012; 840 tested, 48% active
VDR bla reporter: qHTS for Inhibitors of the vitamin D receptor (VDR): Hit Validation using a Beta-Lactamase Assay. 840 tested, 23% active. VDR beta-lactamase reporter cells, FRET ratio; cells co-treated with VDR agonist LG190178. Potency, µM (series often up to 46.1 µM), for inactives: at the top dose activity change, negative = inhibition, most hits filed as inhibitors. shares compounds with VDR inh; also: % is scaled to controls: 0 for no effect and ±100 for the full control effect
VDR viability: qHTS for Inhibitors of the vitamin D receptor (VDR): Hit Validation using a Cytotoxicity Assay; AID 602204, 2012; shares compounds with VDR inh; cytotoxicity counter-screen, cell viability, qHTS; Potency, µM (top dose mostly 48.3 µM), for the others: at the highest dose activity change, negative = cytotoxicity, most hits filed as cytotoxic; 840 tested, 18% active;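 also: plate controls were DMSO for no effect and high-concentration cycloheximide for full effect; nearly all actives have a fitted effect of over 75% in size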
Starred values were filed as active, the others as inactive; ? = inconclusive; · = no result given; [ ] = another dose, or the depositor's remark. Calls follow the shape of the dose curve; as a rule, active = well fitted curve in the direction sought with a large enough effect; inconclusive = small, poorly fitted or top-dose-only effect, or another doubt; inactive = no such curve, though single readings can be large; an effect the other way counts as inactive or inconclusive. Potency is read from the fitted curve at half-maximal effect.

SMILES	PKM2 act	PLK1 PBD block	GLS inh	Mito fusion act	KAT2A inh	VDR inh	VDR inh confirm	VDR FP	VDR bla reporter	VDR viability
CCOC(=O)N1CCN(C(=O)CNS(=O)(=O)c2cccs2)CC1	6%	3%	-6%	-1%	-4%	9%	·	·	·	·
CCOc1ccc(C(=O)CC(C(=O)O)N2CCCCC2)cc1 (stereo not given)	·	?	-1%	1%	-3%	40µM*	24*	?	11%	-1%
Cc1oc2c(c1C(=O)c1ccc(Cl)cc1)C(=O)C(=O)c1ccccc1-2	3%	?	-5%	0%	?	?	3.5*	3.5µM*	2.9µM*	3.8µM*
COc1ccccc1C1=NNC(=Nc2cccc(S(=O)(=O)N(C)C)c2)SC1	-4%	-19%	4%	7%	-6%	?	?	?	2%	?
COC(=O)[C@]1(C)CCC[C@@]2(C)C3CC[C@@]4(C)C[C@]3(CCC21)CC(=O)N4 (stereo not given in full)	·	-8%	8%	-16%	-7%	-18%	·	·	·	·
COc1ccc(NC(=O)CN(c2cccc(C)c2C)S(=O)(=O)c2ccccc2)cc1OC	·	·	6%	·	-6%	-7%	·	·	·	·
O=C(NNc1cc(Br)c(O)c(Br)c1)c1ccccc1	-15%	-21%	-2%	2%	-26%	79µM*	?	?	-4%	1%
COc1cc([N+](=O)[O-])ccc1-c1ccc(/C=C2\C(=O)ON=C2c2ccccc2)o1	·	2.7µM*	30%	·	·	?	2.5*	1.8µM*	?	?
O=C(O)CN1C(=O)/C(=C\c2cc(Br)ccc2OCc2ccc(F)cc2)SC1=S	·	21µM*	10%	11%	?	71µM*	?	32µM*	24%	11%
CN1CCN(c2ncc3c(n2)CCN(Cc2cc(Br)cs2)C3)CC1	·	·	7%	·	3%	12%	·	·	·	·
N#Cc1nc(N2CCCC2)nc(N(c2ccccc2)c2ccccc2)n1	·	·	·	·	·	-13%	·	·	·	·
C[C@@H]1[C@H](O)C[C@@]23COC(=O)C2=CCCC3[C@@]1(C)CCC1COC(=O)C1 (stereo not given in full)	·	-2%	8%	-8%	?	-8%	·	·	·	·
COC(=O)c1ccc(C(NC(=O)OCc2ccccc2)/C(F)=C/[C@@H](C)C(=O)NCc2cc(C)on2)cc1 (stereo not given in full)	3%	·	·	·	·	·	·	·	·	·
COc1ccc(/C=C2/C(=O)N(Cc3ccccc3)N=C2C)cc1	12%	?	-3%	-4%	-2%	?	·	·	·	·
COc1cccc(OC)c1C(=O)NCCOc1cc(C)cc(C)c1	2%[11.5 µM]	-3%	1%	15%	-14%	-3%	·	·	·	·
CC(=O)Nc1ccc(NCCc2ccco2)cc1	·	0%	?	·	·	·	·	·	·	·
CC(C)CCC[C@@H](C)[C@@H]1CC[C@H]2C3=CC=C4CC(O)CC[C@]4(C)[C@H]3CC[C@@]21C (stereo not given in full)	·	·	·	·	-14%	28µM*	?	-3%	?	?
CC(=O)N(C(C)=O)N1C(=O)C2C3c4ccccc4C(c4ccccc43)C2C1=O (stereo not given)	-1%	?	26%	1%	1%	35µM*	30*	?	33%	1%
O=C(/C=C/c1cccnc1)c1ccc([N+](=O)[O-])cc1	10%	-20%	11%	-1%	-4%	?	7.9*	8.9µM*	?	?
C[C@@H](NC(=O)[C@@H]1Cc2ccccc2CN1C(=O)OC(C)(C)C)C(=O)NC1CCCCC1	·	-14%	-2%	0%	-3%	17%	·	·	·	·
O=C1CCC=C1C(O)c1ccc2c(c1)OCO2 (stereo not given)	·	·	·	·	·	2%	·	·	·	·
Cc1ccc(C(=O)c2coc3c2C(=O)C(=O)c2ccccc2-3)cc1	-1%	?	-2%	-23%	-7%[0.501 µM]	7.1µM*	4.7*	?	-22%	?
CCC1Sc2ccc(S(=O)(=O)CCC(=O)Nc3ccc(NC(C)=O)cc3)cc2NC1=O (stereo not given)	·	-19%	3%	-3%	-5%	5%	·	·	·	·
COc1ccccc1NS(=O)(=O)c1cc(N)ccc1N1CCOCC1	·	0%	-6%	·	-16%	79µM*	21*	20µM*	25%	32%
CCN(CC)c1ccc(NC(=O)c2ccccc2)cc1S(=O)(=O)Nc1ccccc1OC	-28%	1.9µM*	0%	3%	-30%	?	3.2*	3.2µM*	1%	-11%
CCOC(=O)C1CCN(C(=O)c2ccc3c(c2)sc2nc(-c4ccccc4)cn23)CC1	·	·	-2%	·	-5%	11%	·	·	·	·
CCCCCCN1C[C@H](n2cc(-c3ccc(F)cc3)nn2)[C@@H](O)C[C@@H]1c1ccc(Cl)cc1	·	-6%	1%	·	·	·	·	·	·	·
CO[C@H](C(=O)[C@@H](O)[C@@H](C)O)C1Cc2cc3cc(O[C@H]4C[C@@H](O[C@H]5C[C@@H](O)[C@H](O)[C@@H](C)O5)[C@@H](O)[C@@H](C)O4)c(C)c(O)c3c(O)c2C(=O)[C@H]1O[C@H]1C[C@@H](O[C@H]2C[C@@H](O[C@H]3C[C@](C)(O)[C@H](O)[C@@H](C)O3)[C@H](O)[C@@H](C)O2)[C@H](O)[C@@H](C)O1 (stereo not given in full)	·	·	-27%	·	8%	?	·	·	·	·
Cc1cc(C(C2C(=O)CC(C)(C)CC2=O)C2C(=O)CC(C)(C)CC2=O)cc(C)c1OC(F)F	·	5.3µM*	4%	-7%	-4%	10µM*	24*	?	30%	22%

Source: PubChem BioAssay
